In PubChem BioAssay:

Experiment: binders from COS7 lysate, DM2A8 probe, primary screen, torsin A project, cell lysate, small-molecule microarray, fluorescence 635/667 (AID 1065)
Details: higher = more signal, COS7 lysate expressing mutant human TOR1A
`CCCCC(=C=CC[C@H](O)c1ccccc1OCCO)C[C@H](O)COCc1ccccc1` gave a composite z-score of 0.273. `C[C@@H]1C=CCC(=O)OC[C@H](C)C(=O)N2CCC[C@H]2C(=O)OC1` gave a composite z-score of 2.45. Compound `CC(C)c1ccc(NN2C(C(O)c3ccc4c(c3)OCO4)C=CC3C(=O)N(c4ccccc4)C(=O)C32)cc1` (stereo not given) has a composite z-score of 0.461. In the case of `COc1ccc(COC(=O)NN=C2C[C@@H](O)[C@@H](O)[C@@H]3[C@@H]4C(=O)N(c5ccc(F)cc5F)C(=O)[C@@H]4CC[C@@H]23)cc1`, the composite z-score is reported as 0.515. With `C=C(/C(=C/C[C@@H](OC(=O)c1ccncc1)c1ccc(OCCO)cc1)c1cnc2ccccc2c1)C(C)C` the composite z-score was -0.0128. Compound `Cn1c(=O)n2n(c1=O)[C@H]1[C@H](O)[C@@H]3O[C@@H]3C(=NOC[C@@H](O)COCc3ccco3)[C@H]1CC2` has a composite z-score of 0.614. `CCOC(=O)CCN1C(=O)[C@H]2[C@H]3[C@H](O)[C@H](O)CC(=NNC(=O)OCc4ccc(OC)cc4)[C@@H]3CC[C@H]2C1=O` showed a composite z-score of 0.336. With `CCCNC(=O)OC[C@H]1O[C@H](CCON=CC[C@@H]2C=C[C@H](OC(C)=O)[C@@H](COC(C)=O)O2)C=C[C@@H]1Oc1ccc(OC)cc1` the composite z-score was 0.453. In the case of `COC(=O)[C@H](C)NC(=O)CCC1CC(OC(=O)NCc2cccc3ccccc23)CC2(CCCC(COC(=O)NCCc3ccc(Cl)cc3)O2)O1` (stereo not given in full), the composite z-score is reported as -0.0486. `COc1ccc(O[C@H]2C=C[C@@H](c3ccccc3)O[C@@H]2COC(=O)CCC(C)=NO[C@@H](C)c2cc(-c3c(C)cc(C)cc3C)no2)cc1` showed a composite z-score of -0.499. With `CN(C)C(=O)[C@@]1(Cc2ccccc2)N=C(c2ccc(OCCCO)cc2)O[C@H]1c1ccccc1CN=[N+]=[N-]` the composite z-score was 1.92. `COc1ccc(OC[C@H]2Cc3c(-c4ccccc4)nc4c(c3CO2)CN(CCOc2ccccc2)CC4)cc1` showed a composite z-score of 0.228. `COC(=O)C1=C(C)N(Cc2ccccc2)[C@]23O[C@](C(=O)OC)(C(=O)N2[C@@H]1c1ccccc1)[C@H]1CCOC(=O)[C@H]13` showed a composite z-score of 0.601. For `COC(=O)CC=C[C@@H](C)[C@@H](C=NO[C@@H](C)c1cc(-c2c(C)cc(C)cc2C)no1)OC`, the composite z-score was -1.99. Work on `COc1ccc(O[C@H]2C=C[C@@H](c3ccccc3)O[C@@H]2COC(=O)CCC(C)=NO[C@H](C)c2cn([C@@H]3COC[C@H]3O)nn2)cc1` yielded a composite z-score of 0.518. In the case of `CC(C)=NOCc1cccc(-c2cc(-c3ccccc3)no2)c1`, the composite z-score is reported as 0.221. Compound `CCCNC(=O)OC[C@H]1O[C@H](CCON=C2[C@H]3CCn4c(=O)n(-c5ccccc5)c(=O)n4[C@H]3[C@H](O)[C@@H]3O[C@H]23)C=C[C@@H]1Oc1ccc(OC)cc1` has a composite z-score of 0.447. `CC[C@@H](c1ccccc1)n1c(=O)n2n(c1=O)[C@H]1[C@H](O)[C@@H]3O[C@@H]3C(=NOCC(C)C)[C@H]1CC2` showed a composite z-score of 0.428. In the case of `COC(=O)C1=C(C)[C@@H](O)[C@@H](C)[C@H](c2c(OC)c(OC)c(C)c(OC)c2OC)O1`, the composite z-score is reported as 0.487. For `CC(C)C[C@@H]1NC(=O)[C@H]2C[C@@H](C(=O)O)[C@@H](c3ccc(O)cc3)N2C1=O`, the composite z-score was 1.31. In the case of `CC(=O)OC[C@H]1O[C@@H](ON=C[C@@H](C)[C@H](OCc2ccccc2)C(C)C)[C@H](OC(C)=O)[C@@H](OC(C)=O)[C@@H]1OC(C)=O`, the composite z-score is reported as 1.69. `COc1ccc(O[C@@H]2[C@H](O)CO[C@H]2C=CC#Cc2ccccc2)cc1` gave a composite z-score of 0.511. In the case of `CCN1C(=O)[C@H]2[C@H]3[C@H](O)[C@H](O)CC(=NOC[C@@H](C)[C@H](OCc4ccccc4)C(C)C)[C@@H]3CC[C@H]2C1=O`, the composite z-score is reported as 1.28. `COC(=O)[C@]1(CO)N=C(c2ccc(OCCCO)cc2)O[C@@H]1c1ccccc1N=[N+]=[N-]` showed a composite z-score of 0.525. In the case of `CCCCCN1CC=CC23O[C@@H]4C=CCOC(=O)[C@@H]4[C@H]2C(=O)N(CCCCCCO)[C@@H]3C1=O` (stereo not given in full), the composite z-score is reported as -0.859.
